# Data: PubChem BioAssay (NCATS)
# Results filed as inconclusive are left out. Active and inactive are the calls of the source. Unless noted, calls come from the whole dose curve.
# Key:
# [1] = qHTS for Inhibitors of the Functional Ribonucleoprotein Complex (vRNP) of Lassa (LASV) Arenavirus: Viability assay - alamar blue signal for LASV Primary Screen (AID 1347083; calls by dose curve; tested in HEK293 reporter line; note: nearly all actives have a fitted effect of over 80% in size; note: potency is the fitted concentration of half-maximal effect)
# [2] = qHTS for Inhibitors of the Functional Ribonucleoprotein Complex (vRNP) of Lymphocytic Choriomeningitis Arenaviruses (LCMV): Viability assay - alamar blue signal for LCMV Primary Screen (AID 1347085; calls by dose curve; tested in HEK293 reporter line; note: nearly all actives have a fitted effect of over 80% in size; note: potency is the fitted concentration of half-maximal effect)
# [3] = target: Nucleoprotein (Lymphocytic choriomeningitis virus (strain Armstrong)) (UniProt P09992); test: qHTS for Inhibitors of the Functional Ribonucleoprotein Complex (vRNP) of Lymphocytic Choriomeningitis Arenaviruses (LCMV): LCMV Primary Screen - GLuc reporter signal (AID 1347086); note: nearly all actives have a fitted effect of over 70% in size; note: potency is the fitted concentration of half-maximal effect; for activity change, negative = inhibition: % is set by controls: 0 for no effect and ±100 for the full control effect
# [4] = Cytotoxicity counterscreen for inhibitors of SARS-CoV-2 cell entry (AID 1645845); note: nearly all actives have a fitted effect of over 50% in size; note: potency is the fitted concentration of half-maximal effect
# Method in brief: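 After a 15 min room-temperature ATPLite 1step step, luminescence reflected ATP remaining in HEK293-ACE2 cells exposed to compound for 1 h plus 48 h at 37 C, with percent activity set by cell and no-cell controls.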
# [5] = Primary qHTS to identify inhibitors of SARS-CoV-2 cell entry (AID 1645846); conditions: activity change, negative = inhibition: at 57.1 µM (top of the series) unless noted; note: nearly all actives have a fitted effect of over 45% in size
# Method in brief: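 HEK293 cells stably expressing human ACE2, pre-treated 1 h with compound, then infected with MLV particles pseudotyped with Wuhan-Hu-1 spike (C-terminal 19-aa truncation). Luciferase luminescence after 48 h at 37 °C, normalised to spike PP and bald PP.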
# [6] = target: Alpha-galactosidase (Coffea arabica) (UniProt Q42656); test: Counterscreen for Glucocerebrosidase Inhibitors: qHTS Assay for Coffee Bean alpha-Galactosidase at pH 4.5 (AID 957; active = well fitted curve in the direction sought with a large enough effect; an effect the other way counts as inactive or inconclusive;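 note: plate controls were enzyme alone for no effect and no enzyme for full effect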)
# Method in brief: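 Fluorogenic read-out: 4-methylumbelliferone at Ex 365/Em 440 nm after NaOH/glycine stop (pH 10). Enzyme 2 nM, 4-MU-alpha-galactoside 80 uM, citrate buffer pH 4.5, 20 min RT; normalized to no-enzyme and enzyme controls.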
# [7] = target: Alpha-galactosidase (Coffea arabica) (UniProt Q42656); test: Counterscreen for Glucocerebrosidase Inhibitors: qHTS Assay for Coffee Bean alpha-Galactosidase at pH 5.9 (AID 998; active = well fitted curve in the direction sought with a large enough effect; an effect the other way counts as inactive or inconclusive;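 note: plate controls were uninhibited enzyme for no effect and no-enzyme basal signal for full effect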)
# Method in brief: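 In 50 mM citric acid pH 5.9 with 0.005% Tween-20, coffee bean enzyme hydrolyses 80 uM 4-MU alpha-D-galactopyranoside over 20 min at RT. Activity is normalized to controls; AC50 comes from Hill-modelled concentration-response data.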
# [8] = Validation screen for inhibitors of Lassa infection (AID 463096); note: % is set by controls: 0 for no effect and ±100 for the full control effect
# [9] = Inducers of the Endoplasmic Reticulum Stress Response (ERSR) in human glioma: Validation (AID 504836; active = well fitted curve in the direction sought with a large enough effect; an effect the other way counts as inactive or inconclusive; note: 0% is about no effect)
# Method in brief: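 Stably transfected U87-MG human glioma cells carrying a GRP78-based luminescent sensor were seeded at 1000 cells/well, pin-dosed with compounds and incubated 16 h. Luciferase reagent was then added, and end-point luminescence was read after 10 min at room temperature.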
# [10] = VSVG counterscreen qHTS to identify inhibitors of SARS-CoV-2 cell entry (AID 1645847); note: potency is the fitted concentration of half-maximal effect; nearly all actives have a fitted effect of over 65% in size
# Method in brief: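 HEK293-ACE2 cells (Expi293F, human ACE2) pretreated 1 h with compound, then infected with MLV-based VSV-G pseudotyped particles for 48 h at 37 C; luciferase luminescence normalized to VSV-G PP and bald PP wells.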
# Nucleoprotein (Lymphocytic choriomeningitis virus (strain Armstrong)), sequence (P09992 whole entry, looked up): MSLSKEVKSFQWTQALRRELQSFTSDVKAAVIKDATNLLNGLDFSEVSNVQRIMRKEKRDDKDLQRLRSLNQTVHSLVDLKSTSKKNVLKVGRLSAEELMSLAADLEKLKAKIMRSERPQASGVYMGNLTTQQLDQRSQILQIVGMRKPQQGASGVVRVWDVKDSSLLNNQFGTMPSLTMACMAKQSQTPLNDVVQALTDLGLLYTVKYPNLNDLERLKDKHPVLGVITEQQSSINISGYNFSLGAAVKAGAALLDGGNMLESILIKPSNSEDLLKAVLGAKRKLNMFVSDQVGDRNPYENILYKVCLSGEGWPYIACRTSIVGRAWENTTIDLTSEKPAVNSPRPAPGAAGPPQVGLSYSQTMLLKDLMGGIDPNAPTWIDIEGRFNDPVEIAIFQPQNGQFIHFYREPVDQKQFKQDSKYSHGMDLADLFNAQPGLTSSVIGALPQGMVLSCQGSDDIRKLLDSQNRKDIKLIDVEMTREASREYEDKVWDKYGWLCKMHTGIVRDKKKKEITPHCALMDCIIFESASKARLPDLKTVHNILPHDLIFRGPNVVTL
# Alpha-galactosidase (Coffea arabica), sequence (Q42656 whole entry, looked up): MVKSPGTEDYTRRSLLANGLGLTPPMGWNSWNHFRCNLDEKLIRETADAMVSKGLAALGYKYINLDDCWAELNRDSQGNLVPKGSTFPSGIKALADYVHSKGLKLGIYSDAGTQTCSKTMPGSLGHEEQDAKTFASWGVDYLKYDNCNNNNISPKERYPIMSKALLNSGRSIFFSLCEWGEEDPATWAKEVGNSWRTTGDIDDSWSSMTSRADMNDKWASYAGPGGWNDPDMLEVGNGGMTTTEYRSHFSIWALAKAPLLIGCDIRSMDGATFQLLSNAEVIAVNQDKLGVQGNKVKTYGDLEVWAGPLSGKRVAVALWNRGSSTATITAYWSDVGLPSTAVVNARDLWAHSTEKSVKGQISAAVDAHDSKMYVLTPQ
smiles,measurement,setting,value
C=CC(=O)Nc1cccc(Oc2nc(Nc3ccc(N4CCN(C)CC4)cc3)ncc2Cl)c1,Potency,[1],2.73 µM (active)
same,Potency,[2],1720 nM (active)
same,Potency,[3],inactive
CCC(C=C[C@@H]1OC(=O)C=C[C@H]1C)=C[C@H](C)CC=CC(C)=C[C@@H](C)C(=O)[C@@H](C)[C@H](O)[C@@H](C)CC(C)=CC(=O)O,Potency,[1],0.114 µM (active)
same,Potency,[2],144 nM (active)
same,Potency,[3],203 nM (active)
O=C(O)Cn1nnc(-c2cc(N3CCC(Oc4cc(F)ccc4Br)CC3)no2)n1,Potency,[1],1.53 µM (active)
same,Potency,[2],1720 nM (active)
same,Potency,[3],2730 nM (active)
same,Potency,[4],3.55 µM (active)
same,"activity change, negative = inhibition",[5],-56.8%
COc1ccc2c(c1OC)C(=O)OC2[C@H]1c2c(cc3c(c2OC)OCO3)CCN1C (some centres undefined),outcome,[6],inactive
same,outcome,[7],inactive
same,Potency,[1],1.53 µM (active)
same,Potency,[2],1530 nM (active)
same,Potency,[3],1370 nM (active)
same,Potency,[4],inactive
C=CC1CN2CCC1CC2c1[nH]c2ccccc2c1CCO (centres undefined),Potency,[1],inactive
same,Potency,[2],inactive
same,Potency,[3],inactive
O=c1cc(N2CCOCC2)oc2c(-c3ccccc3)cccc12,outcome,[6],inactive
same,outcome,[7],inactive
same,Potency,[8],inactive
same,outcome,[9],inactive
same,Potency,[1],15.3 µM (active)
same,Potency,[2],inactive
same,Potency,[3],inactive
same,Potency,[4],inactive
same,"activity change, negative = inhibition",[5],-24.5%
CNC(=O)CN1CCC(Oc2cc3c(Nc4cccc(Cl)c4F)ncnc3cc2OC)CC1,Potency,[1],0.0769 µM (active)
same,Potency,[2],30.6 nM (active)
same,Potency,[3],38.5 nM (active)
same,Potency,[4],inactive
same,"activity change, negative = inhibition",[5],-16.1%
CCc1c2c(nc3ccc(O)cc13)-c1cc3c(c(=O)n1C2)COC(=O)[C@]3(O)CC,Potency,[1],0.109 µM (active)
same,Potency,[2],243 nM (active)
same,Potency,[3],217 nM (active)
same,"activity change, negative = inhibition",[5],-97.1%
NCC(=O)Nc1ccc(-n2nc(C(F)(F)F)cc2-c2ccc3c(ccc4ccccc43)c2)cc1,Potency,[1],19.3 µM (active)
same,Potency,[2],10900 nM (active)
same,Potency,[3],1720 nM (active)
same,Potency,[10],6.07 µM (active)
CCOc1cc2ncc(C#N)c(Nc3ccc(OCc4ccccn4)c(Cl)c3)c2cc1NC(=O)C=CCN(C)C,Potency,[1],1.37 µM (active)
same,Potency,[2],769 nM (active)
same,Potency,[3],1530 nM (active)
C=CC(=O)Nc1ccc2ncnc(Nc3ccc(OCc4cccc(F)c4)c(Cl)c3)c2c1,Potency,[1],0.968 µM (active)
same,Potency,[2],385 nM (active)
same,Potency,[3],432 nM (active)
same,Potency,[5],inactive
